# Reference: PubChem BioAssay (EPA / NIEHS)
# Several values for one entry are separate records, joined by “and”; a condition that tells them apart may be missing. Identical values can stand only once. Results filed as inconclusive are left out. Activity calls are given as the source filed them. How the source made its calls, unless noted: active means hit-call score of the fitted dose curve at least 0.9, where 1 is the maximum; inactive means score below 0.9.
# How the values were obtained:
# [1] = CCTE_Mundy_HCI_Cortical_Synap_Neur_Matur_NeuriteLength: CCTE's Synaptogenesis and Neurite Maturation Assay in rat cortical cells for Neurite Length, Mundy Lab (AID 2284214)
# Method in brief: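 DMSO-normalised neurite length, from high-content imaging of anti-MAP2-stained rat cortical cells fixed at DIV 12. Glia were suppressed with AraC (DIV 5) before chemical exposure from DIV 7.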
# [2] = CCTE_Mundy_HCI_Cortical_Synap_Neur_Matur_NeuriteSpotCountPerNeuron: CCTE's Synaptogenesis and Neurite Maturation Assay in rat cortical cells for Neurite Spot Count per Neuron Count, Mundy Lab (AID 2284215)
# Method in brief: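 Developing rat cortical neurons, with glia suppressed by AraC, are exposed to chemicals from DIV 7 to DIV 12. Automated fluorescence imaging of MAP2-labelled neurites and synaptophysin puncta yields a count per neuron, normalised against DMSO wells.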
# [3] = CCTE_Mundy_HCI_Cortical_Synap_Neur_Matur_SynapseCount: CCTE's Synaptogenesis and Neurite Maturation Assay in rat cortical cells for Synapse Count, Mundy Lab (AID 2284218)
# Method in brief: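 Endpoint: synapses/neuron by HCI (synaptophysin puncta on MAP2-labelled neurites, Hoechst nuclei). Rat primary cortical cells, AraC DIV 5, dosed DIV 7, fixed DIV 12; DMSO negative control.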
# [4] = CCTE_Mundy_HCI_Cortical_Synap_Neur_Matur_CellBodySpotCount: CCTE's Synaptogenesis and Neurite Maturation Assay in rat cortical cells for Cell Body Spot Count, Mundy Lab (AID 2284223)
# Method in brief: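 Chemicals were applied to AraC-treated rat primary cortical cells at DIV 7 and measured at DIV 12. Fixed cells were labelled for MAP2, synaptophysin and nuclei, and high-content imaging gave cell body synaptophysin spot counts per neuron relative to DMSO.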
# [5] = CCTE_Mundy_HCI_Cortical_Synap_Neur_Matur_NeuronCount: CCTE's Synaptogenesis and Neurite Maturation Assay in rat cortical cells for Neuron Count, Mundy Lab (AID 2284242; active means hit-call score of the fitted dose curve at least 0.9, where 1 is the maximum;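 on AC50: hits reduce neuron count versus DMSO baseline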)
# Method in brief: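 Measured at DIV 12: fluorescently labelled neurons (Hoechst nuclei, MAP2) in rat primary cortical cultures, counted by high-content imaging. AraC suppressed glia from DIV 5; DMSO served as negative control.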
# [6] = IUF_NPC5_oligodendrocyte_differentiation_120hr: Leibniz Research Institute for Environmental Medicine (IUF) 120-hour Oligodendrocyte Differentiation Assay (NPC5) (AID 2284304; active means hit-call score of the fitted dose curve at least 0.9, where 1 is the maximum;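 further: primary human fetal neural progenitor spheres plated to migrate and differentiate; share of O4-positive cells among Hoechst nuclei found by CNN image analysis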)
# Method in brief: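 After plating on poly-D-lysine/laminin, fetal-derived hNPC spheres differentiated for 120 h at 37C in compound-containing N2 medium, refreshed by half on day 3. O4 immunostaining over Hoechst nuclei in the migration zone gave oligodendrocyte percentage relative to DMSO.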
# [7] = TAMU_PeakParms_SingleDonor1434_Asystole: Texas A&M University (TAMU) 1.5-hr Human Induced Pluripotent Stem Cell (iPSC)-derived Cardiomyocytes Calcium (Ca+2) Flux Assay for Cardiotoxicity: Asystole (quiescence of beating) (AID 2284328; active means hit-call score of the fitted dose curve at least 0.9, where 1 is the maximum)
# Method in brief: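 Average Ca2+-flux peak frequency (beats/s) was recorded in single-donor iPSC-derived cardiomyocytes after 90 min exposure (0.2–100 uM final, 0.5% DMSO). Asystole POD set as EC95 against DMSO, no preprocessing.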
# [8] = biological target: human Beta-secretase (BACE), BACE1 (gene 23621) (UniProt P56817); assay: NVS_ENZ_hBACE: NovaScreen (NVS) Enzymatic Assay for human Beta-secretase (BACE) (AID 2283140; active means hit-call score of the fitted dose curve at least 0.9, where 1 is the maximum;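 further: hits are inhibitors that reduce fluorescent substrate signal versus DMSO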)
# Sequence of human Beta-secretase (BACE), BACE1 (gene 23621) (P56817 whole entry, looked up): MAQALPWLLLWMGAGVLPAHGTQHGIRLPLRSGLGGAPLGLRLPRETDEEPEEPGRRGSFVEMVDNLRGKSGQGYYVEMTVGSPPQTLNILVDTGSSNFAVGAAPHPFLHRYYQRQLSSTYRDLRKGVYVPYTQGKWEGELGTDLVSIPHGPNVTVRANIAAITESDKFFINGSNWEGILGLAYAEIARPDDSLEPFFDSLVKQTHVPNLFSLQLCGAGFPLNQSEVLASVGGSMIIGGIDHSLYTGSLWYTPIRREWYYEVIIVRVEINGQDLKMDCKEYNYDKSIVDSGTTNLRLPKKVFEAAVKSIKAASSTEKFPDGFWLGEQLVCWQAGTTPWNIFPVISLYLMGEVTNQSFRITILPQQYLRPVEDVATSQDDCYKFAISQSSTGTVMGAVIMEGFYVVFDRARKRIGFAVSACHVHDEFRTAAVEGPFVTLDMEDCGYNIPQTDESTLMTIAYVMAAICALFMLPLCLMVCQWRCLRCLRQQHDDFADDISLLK
# Method in brief: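 Enzyme activity of SF9-produced BACE1 is measured cell-free by fluorescence, 1 hour post dosing, normalised to DMSO. Screening used 25 uM in duplicate, with concentration-response follow-up for actives.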
# [9] = biological target: Glucocorticoid receptor (Homo sapiens) (UniProt P04150); assay: NVS_NR_hGR: NovaScreen (NVS) Nuclear Receptor Binding Assay for human Glucocorticoid Receptor (GR) (AID 2283363; active means hit-call score of the fitted dose curve at least 0.9, where 1 is the maximum;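 on AC50: activity is loss of specific radioligand binding signal relative to DMSO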)
# Method in brief: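 Compounds first tested in duplicate at 25 uM, actives followed up in concentration series. Binding to extracted GR protein measured as competitive radioligand displacement, filter scintillation read 16 h post-dosing, normalised to DMSO.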
# [10] = STM_H9_OrnCyssISnorm_ratio: Stemina devTOX quickPredict H9 human embryonic stem cell (hESC)-based Assay for Ornithine (ORN):Cystine (CYSS) Ratio (AID 2283714; active means hit-call score of the fitted dose curve at least 0.9, where 1 is the maximum)
# Method in brief: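 Ratio of internal-standard-normalized ornithine to cystine, measured by UPLC-HRMS in spent media from the last 24 h. H9 cells kept pluripotent, dosed 72 h with daily media and compound renewal; DMSO 0.1% serves as baseline.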
# [11] = biological target: Sodium channel protein type 1 subunit alpha (Rattus norvegicus) (UniProt P04774); assay: NVS_IC_rNaCh_site2: NovaScreen (NVS) Ion Channel Assay for rat Sodium Channel, Site 2 (NaCh) (AID 2283322; active means hit-call score of the fitted dose curve at least 0.9, where 1 is the maximum;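 further: hit means loss of radioligand binding signal relative to DMSO so AC50 marks displacement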)
# Method in brief: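 Initial duplicate single-point testing at 25 uM, followed by concentration-response runs for actives. Binding of radioligand to rat forebrain membranes quantified after 1 h via filter-based radiodetection.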
# PGR (gene 5241) = PGR (gene 5241) (UniProt P06401); assay: NVS_NR_hPR: NovaScreen (NVS) Nuclear Receptor Binding Assay for human Progestron Receptor (PR) (AID 2283360; active means hit-call score of the fitted dose curve at least 0.9, where 1 is the maximum;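 further: active means loss of bound radioligand signal versus DMSO baseline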)
# Sequence of PGR (gene 5241) (P06401 whole entry, looked up): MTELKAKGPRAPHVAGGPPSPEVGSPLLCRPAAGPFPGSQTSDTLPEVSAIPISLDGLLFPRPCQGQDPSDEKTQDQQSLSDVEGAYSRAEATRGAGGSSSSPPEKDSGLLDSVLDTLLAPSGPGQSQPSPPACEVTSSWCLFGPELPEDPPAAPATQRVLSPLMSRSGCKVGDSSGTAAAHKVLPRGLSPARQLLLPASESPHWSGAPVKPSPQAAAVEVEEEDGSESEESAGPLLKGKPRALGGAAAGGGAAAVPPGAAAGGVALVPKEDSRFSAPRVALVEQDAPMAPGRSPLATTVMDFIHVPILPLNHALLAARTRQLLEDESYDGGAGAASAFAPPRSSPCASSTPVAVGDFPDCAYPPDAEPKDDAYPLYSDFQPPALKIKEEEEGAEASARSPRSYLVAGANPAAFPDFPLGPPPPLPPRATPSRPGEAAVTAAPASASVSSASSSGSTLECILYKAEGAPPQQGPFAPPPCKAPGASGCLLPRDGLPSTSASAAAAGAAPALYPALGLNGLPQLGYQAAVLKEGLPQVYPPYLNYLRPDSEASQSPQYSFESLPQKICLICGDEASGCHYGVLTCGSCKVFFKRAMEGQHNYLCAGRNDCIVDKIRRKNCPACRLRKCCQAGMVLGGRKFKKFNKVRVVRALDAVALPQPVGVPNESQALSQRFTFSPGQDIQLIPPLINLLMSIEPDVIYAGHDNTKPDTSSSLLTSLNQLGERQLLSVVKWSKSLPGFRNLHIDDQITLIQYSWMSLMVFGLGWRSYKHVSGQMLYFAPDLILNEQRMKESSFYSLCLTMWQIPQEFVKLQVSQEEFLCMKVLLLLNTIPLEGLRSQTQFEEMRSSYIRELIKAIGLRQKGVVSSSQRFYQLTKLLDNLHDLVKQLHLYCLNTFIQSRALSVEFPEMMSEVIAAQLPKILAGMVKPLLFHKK
# Method in brief: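 T47D-derived receptor preparation, cell-free, with tritiated or iodinated radioligand displacement measured by scintillation 18 h post-dosing. Single 25 uM duplicate screen, then concentration series; signal loss relative to DMSO.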
# [12] = biological target: sheep Cyclooxygenase-2 (Cox2), PTGS2 (gene 443460) (UniProt P79208); assay: NVS_ENZ_oCOX2: NovaScreen (NVS) Enzymatic Assay for sheep Cyclooxygenase-2 (Cox2) (AID 2283231; active means hit-call score of the fitted dose curve at least 0.9, where 1 is the maximum)
# Sequence of sheep Cyclooxygenase-2 (Cox2), PTGS2 (gene 443460) (P79208 whole entry, looked up): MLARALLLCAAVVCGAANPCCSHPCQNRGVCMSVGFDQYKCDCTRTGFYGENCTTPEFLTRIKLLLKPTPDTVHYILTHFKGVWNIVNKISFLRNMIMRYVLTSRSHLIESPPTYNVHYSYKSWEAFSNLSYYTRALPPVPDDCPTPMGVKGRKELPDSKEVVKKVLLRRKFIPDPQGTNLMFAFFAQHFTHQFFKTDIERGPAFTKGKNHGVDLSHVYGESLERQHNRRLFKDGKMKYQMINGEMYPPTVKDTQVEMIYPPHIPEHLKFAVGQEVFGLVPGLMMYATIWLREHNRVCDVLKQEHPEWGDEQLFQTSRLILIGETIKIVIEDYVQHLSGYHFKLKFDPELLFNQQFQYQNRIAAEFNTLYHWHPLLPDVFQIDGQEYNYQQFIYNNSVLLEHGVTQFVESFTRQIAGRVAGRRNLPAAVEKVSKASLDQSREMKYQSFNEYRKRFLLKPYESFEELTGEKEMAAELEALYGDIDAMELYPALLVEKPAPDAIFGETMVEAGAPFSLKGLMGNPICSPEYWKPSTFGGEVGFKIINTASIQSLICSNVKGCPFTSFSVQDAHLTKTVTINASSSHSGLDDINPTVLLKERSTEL
# Method in brief: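 Enzyme extracted from ovine placenta tested cell-free; activity read colorimetrically by absorbance 0.66 hour after dosing. Primary screen in duplicate at 25 uM; hits rerun as concentration series to 50 uM, loss of signal versus DMSO baseline.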
# [13] = read-out: Tumor necrosis factor receptor superfamily member 6 (Homo sapiens) (UniProt P25445); assay: LTEA_HepaRG_FAS: Life Technologies and Expression Analysis (LTEA) Assay for Fas cell surface death receptor (FAS) using HepaRG (AID 2283447); details: mRNA level, 48 h; actives raise or lower the signal
# Method in brief: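 FAS transcript level was measured by TaqMan qRT-PCR against three housekeeping genes after 48 h chemical exposure. Cells were HepaRG, 0.5% DMSO vehicle, with a top concentration of 100 uM and half-log dilutions over eight points, in duplicate.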
# [14] = read-out: Fatty acid synthase (Homo sapiens) (UniProt P49327); assay: LTEA_HepaRG_FASN: Life Technologies and Expression Analysis (LTEA) Assay for Fatty Acid Synthase (FASN) using HepaRG (AID 2283448); details: mRNA level, 48 h; actives raise or lower the signal
# Method in brief: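 In human HepaRG cultures, 48 h chemical exposure (up to 100 uM, 0.5% DMSO) preceded TaqMan qRT-PCR of FASN.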
# [15] = read-out: Cyclin Dependent Kinase Inhibitor 1A (CDKN1A), CDKN1A (gene 1026); assay: LTEA_HepaRG_CDKN1A: Life Technologies and Expression Analysis (LTEA) Assay for Cyclin Dependent Kinase Inhibitor 1A (CDKN1A) using HepaRG (AID 2283450); details: mRNA level, 48 h; actives raise or lower the signal
# Method in brief: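 Gain or loss of CDKN1A transcript is scored by bidirectional fitting against 0.5% DMSO vehicle. Human HepaRG cultures receive chemicals for 48 h across an 8-point series peaking at 100 uM; expression comes from qRT-PCR.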
# [16] = read-out: Cyclin D1 (CCND1), CCND1 (gene 595); assay: LTEA_HepaRG_CCND1: Life Technologies and Expression Analysis (LTEA) Assay for Cyclin D1 (CCND1) using HepaRG (AID 2283451); details: mRNA level, 48 h; actives raise or lower the signal
# Method in brief: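 Expression change is measured by qRT-PCR in HepaRG cells after 48 h treatment across eight concentrations topping at 100 uM, with duplicate wells and DMSO (0.5%) serving as baseline for bidirectional fitting.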
# [17] = read-out: catalase (CAT), CAT (gene 847); assay: LTEA_HepaRG_CAT: Life Technologies and Expression Analysis (LTEA) Assay for catalase (CAT) using HepaRG (AID 2283452); details: mRNA level, 48 h; actives raise or lower the signal
# Method in brief: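 Expression of CAT was quantified by TaqMan qRT-PCR with ACTB/GAPDH/POLR2A normalization after 48 h chemical exposure of HepaRG. Eight-point half-log series, top 100 uM, in 0.5% DMSO; gain or loss fitted against vehicle.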
# [18] = read-out: flavin-containing dimethylaniline monooxygenases 3 (FMO3), FMO3 (gene 2328); assay: LTEA_HepaRG_FMO3: Life Technologies and Expression Analysis (LTEA) Assay for flavin-containing dimethylaniline monooxygenases 3 (FMO3) using HepaRG (AID 2283453); details: mRNA level, 48 h; actives raise or lower the signal
# Method in brief: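 Eight-point concentration-response in serum-free HepaRG cultures (top 100 uM, 0.5% DMSO, 48 h). Read-out: FMO3 mRNA level normalized to three endogenous control genes, fitted bidirectionally versus vehicle.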
# [19] = read-out: Cytochrome P450 (CYP1A1), CYP1A1 (gene 1543); assay: LTEA_HepaRG_CYP1A1: Life Technologies and Expression Analysis (LTEA) Assay for Cytochrome P450 (CYP1A1) using HepaRG (AID 2283454); details: mRNA level, 48 h; actives raise or lower the signal
# Method in brief: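 Using HepaRG cultures with 0.5% DMSO as vehicle, eight-concentration exposures (max 100 uM) lasted 48 h. Transcript levels were measured by TaqMan qRT-PCR and normalized to ACTB, GAPDH and POLR2A.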
# Sequence of Fatty acid synthase (Homo sapiens) (P49327 whole entry, looked up): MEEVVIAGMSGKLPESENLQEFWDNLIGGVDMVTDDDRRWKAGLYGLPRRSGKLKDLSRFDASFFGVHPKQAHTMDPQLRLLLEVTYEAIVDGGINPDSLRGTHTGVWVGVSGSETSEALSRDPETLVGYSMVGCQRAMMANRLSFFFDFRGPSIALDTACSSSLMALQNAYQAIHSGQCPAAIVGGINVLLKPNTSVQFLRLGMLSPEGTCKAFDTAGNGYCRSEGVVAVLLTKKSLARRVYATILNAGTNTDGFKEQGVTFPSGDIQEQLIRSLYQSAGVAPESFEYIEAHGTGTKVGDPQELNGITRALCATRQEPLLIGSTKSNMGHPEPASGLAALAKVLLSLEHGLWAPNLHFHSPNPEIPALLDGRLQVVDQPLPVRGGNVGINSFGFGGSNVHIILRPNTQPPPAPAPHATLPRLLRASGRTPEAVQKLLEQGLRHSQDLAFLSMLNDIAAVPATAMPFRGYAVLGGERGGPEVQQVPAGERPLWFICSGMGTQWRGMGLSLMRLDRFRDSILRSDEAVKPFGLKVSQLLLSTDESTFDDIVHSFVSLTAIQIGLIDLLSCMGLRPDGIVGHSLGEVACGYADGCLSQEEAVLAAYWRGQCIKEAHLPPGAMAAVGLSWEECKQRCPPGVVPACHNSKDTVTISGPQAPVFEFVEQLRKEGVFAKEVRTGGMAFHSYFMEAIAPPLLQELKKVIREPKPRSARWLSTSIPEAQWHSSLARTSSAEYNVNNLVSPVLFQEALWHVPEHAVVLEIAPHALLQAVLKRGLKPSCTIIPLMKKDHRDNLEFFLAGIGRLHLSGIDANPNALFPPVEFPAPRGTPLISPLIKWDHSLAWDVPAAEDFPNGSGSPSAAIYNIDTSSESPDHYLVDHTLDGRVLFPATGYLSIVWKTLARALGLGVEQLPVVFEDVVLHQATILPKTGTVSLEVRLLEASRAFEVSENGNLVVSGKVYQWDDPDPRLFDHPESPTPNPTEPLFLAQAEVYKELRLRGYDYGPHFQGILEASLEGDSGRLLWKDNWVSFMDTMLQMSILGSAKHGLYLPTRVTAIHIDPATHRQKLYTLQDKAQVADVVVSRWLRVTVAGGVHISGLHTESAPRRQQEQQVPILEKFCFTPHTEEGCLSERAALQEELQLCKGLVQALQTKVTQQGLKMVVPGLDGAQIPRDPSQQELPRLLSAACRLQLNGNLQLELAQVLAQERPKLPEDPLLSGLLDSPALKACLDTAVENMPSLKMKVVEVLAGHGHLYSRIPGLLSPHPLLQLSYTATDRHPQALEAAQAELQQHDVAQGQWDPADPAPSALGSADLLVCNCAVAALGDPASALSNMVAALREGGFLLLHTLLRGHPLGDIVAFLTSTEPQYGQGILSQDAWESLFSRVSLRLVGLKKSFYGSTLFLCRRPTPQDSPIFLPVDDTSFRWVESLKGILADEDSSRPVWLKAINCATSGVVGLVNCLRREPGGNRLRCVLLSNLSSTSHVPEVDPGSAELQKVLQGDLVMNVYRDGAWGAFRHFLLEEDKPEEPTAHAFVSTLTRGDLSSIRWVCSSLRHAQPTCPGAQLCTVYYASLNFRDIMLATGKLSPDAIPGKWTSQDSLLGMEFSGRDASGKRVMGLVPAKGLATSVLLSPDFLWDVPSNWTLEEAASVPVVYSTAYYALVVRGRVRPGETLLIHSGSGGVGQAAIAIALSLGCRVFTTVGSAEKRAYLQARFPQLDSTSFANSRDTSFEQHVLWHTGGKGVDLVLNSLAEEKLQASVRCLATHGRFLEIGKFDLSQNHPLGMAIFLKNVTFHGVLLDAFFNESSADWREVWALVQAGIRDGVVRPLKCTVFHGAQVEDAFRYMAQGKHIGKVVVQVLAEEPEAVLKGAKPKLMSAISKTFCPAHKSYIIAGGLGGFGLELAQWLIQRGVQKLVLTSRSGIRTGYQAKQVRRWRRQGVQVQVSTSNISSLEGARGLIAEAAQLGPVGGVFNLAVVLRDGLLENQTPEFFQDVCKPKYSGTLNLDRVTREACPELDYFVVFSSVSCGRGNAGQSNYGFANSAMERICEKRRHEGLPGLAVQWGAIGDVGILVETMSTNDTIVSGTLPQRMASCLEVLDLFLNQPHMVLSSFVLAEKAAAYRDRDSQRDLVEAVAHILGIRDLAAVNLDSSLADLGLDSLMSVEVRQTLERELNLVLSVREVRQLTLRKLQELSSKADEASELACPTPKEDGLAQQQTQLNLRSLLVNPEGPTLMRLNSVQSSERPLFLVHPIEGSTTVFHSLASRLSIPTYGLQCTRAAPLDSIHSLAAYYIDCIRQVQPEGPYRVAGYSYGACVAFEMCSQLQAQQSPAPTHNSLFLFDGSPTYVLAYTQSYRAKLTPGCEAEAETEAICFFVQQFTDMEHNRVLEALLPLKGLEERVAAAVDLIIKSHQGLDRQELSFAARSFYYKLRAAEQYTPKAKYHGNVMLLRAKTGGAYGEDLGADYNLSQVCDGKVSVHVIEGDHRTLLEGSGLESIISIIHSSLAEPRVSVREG
smiles,measurement,setting,value
CC1(C)[C@H](C(=O)O[C@H](C#N)c2cccc(Oc3ccccc3)c2)[C@@H]1C=C(Br)Br,AC50,[1],8.82 µM (active)
same,AC50,[2],7.04 µM (active)
same,AC50,[3],6.79 µM (active)
same,outcome,[4],inactive
same,AC50,[5],23.9 µM (active)
same,AC50,[6],0.729 µM (active)
same,outcome,[7],inactive
O=c1c2ccccc2c(=O)c2c1cc(Cl)c1[nH]c3c([nH]c12)c(Cl)cc1c(=O)c2ccccc2c(=O)c13,AC50,[8],12.4 µM (active)
same,AC50,[9],12.9 µM (active)
same,AC50,[10],10 µM (active)
CCc1cc(C)cc(CC)c1-c1c(OC(=O)C(C)(C)C)n2n(c1=O)CCOCC2,outcome,[11],inactive
C[C@]12CC[C@H](O)C[C@H]1CC[C@@H]1[C@@H]2C[C@@H](O)[C@]2(C)[C@@H](C3=CC(=O)OC3)CC[C@]12O,outcome,[11],inactive
same,outcome,PGR (gene 5241),inactive
CNC(=N[N+](=O)[O-])NCC1CCOC1 (stereo not given),outcome,[12],inactive
same,AC50,[1],0.0157 µM (active)
same,AC50,[2],0.00988 µM (active)
same,AC50,[3],0.00885 µM (active)
same,outcome,[4],inactive
same,outcome,[5],inactive
O=C(CCl)c1ccccc1,outcome,[13],inactive
same,outcome,[14],inactive
same,outcome,[15],inactive
same,outcome,[16],inactive
same,outcome,[17],inactive
same,outcome,[18],inactive
same,outcome,[19],inactive
CC(C)COP(=O)(OCC(C)C)OCC(C)C,outcome,[8],inactive
O=C1C(Cl)=C(Cl)C(=O)C(Cl)=C1Cl,outcome,[10],inactive
N#CCCCCC#N,outcome,[13],inactive
same,outcome,[14],inactive
same,outcome,[15],inactive
same,outcome,[16],inactive
same,outcome,[17],inactive
same,outcome,[18],inactive
same,outcome,[19],inactive
CC(C)(c1cc(Cl)c(O)c(Cl)c1)c1cc(Cl)c(O)c(Cl)c1,AC50,[9],544 nM (active) and 146 nM (active)
O=CNC(N1CCN(C(NC=O)C(Cl)(Cl)Cl)CC1)C(Cl)(Cl)Cl (stereo not given),outcome,[12],inactive
ClC1=C(Cl)[C@]2(Cl)[C@@H]3[C@@H](Cl)[C@H](Cl)C[C@@H]3[C@@]1(Cl)C2(Cl)Cl,outcome,PGR (gene 5241),inactive
C=COCCCl,outcome,PGR (gene 5241),inactive
CC(C)CCCCCCCOP(=O)(Oc1ccccc1)Oc1ccccc1,AC50,[6],5.15 µM (active)
same,outcome,[7],inactive
Cc1ccc(OP(=O)(Oc2ccc(C)cc2)Oc2ccc(C)cc2)cc1 (tested in a mixture with another compound),AC50,[10],61.9 µM (active)
same,outcome,[1],inactive
same,AC50,[2],15 µM (active)
same,AC50,[3],15 µM (active)
same,outcome,[4],inactive
same,AC50,[5],24 µM (active)
same,outcome,[6],inactive
same,AC50,[7],7.7 µM (active)
CC(C)(C)C(O)C(Oc1ccc(-c2ccccc2)cc1)n1cncn1 (stereo not given),outcome,[11],inactive
same,outcome,[9],inactive
Nc1ccc(-c2ccc(N)c(N)c2)cc1N,AC50,[8],10.2 µM (active)
O=[N+]([O-])c1ccc(Cl)cc1,outcome,[12],inactive
same,outcome,[13],inactive
same,outcome,[14],inactive
same,outcome,[15],inactive
same,outcome,[16],inactive
same,outcome,[17],inactive
same,outcome,[18],inactive
same,AC50,[19],37.8 µM (active)
